# In the library only some 1.2% were active in any assay of this set; here they are far more common.
# RGS4-Gao reg: human RGS4-Galphao interaction regulation; binding response (% of control), % at 10 µM; Multiplexed bead flow cytometry, RGS4-Galphao binding; actives lie on both sides; P09471; 220,000 compounds, 0.33% hits; in the data active = binding response below about 49% or above about 150%; inactive = in between;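 also: fluorescent Galphao activated with aluminum fluoride binding bead-coupled RGS4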
# Target sequence (P09471 whole entry, looked up): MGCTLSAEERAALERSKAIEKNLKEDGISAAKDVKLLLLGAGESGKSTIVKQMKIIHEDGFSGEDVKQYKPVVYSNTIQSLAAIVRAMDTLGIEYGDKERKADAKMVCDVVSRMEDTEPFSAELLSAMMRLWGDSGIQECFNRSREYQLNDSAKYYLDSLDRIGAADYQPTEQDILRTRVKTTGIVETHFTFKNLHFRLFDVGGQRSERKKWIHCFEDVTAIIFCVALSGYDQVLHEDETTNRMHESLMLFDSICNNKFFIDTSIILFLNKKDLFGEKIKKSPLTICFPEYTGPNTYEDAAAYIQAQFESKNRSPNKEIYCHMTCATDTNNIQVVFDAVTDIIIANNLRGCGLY
# GSH fluor: compound fluoresces at 488/530 nm on GSH beads | GSH beads flow cytometry, compound fluorescence 488/530 nm; active compounds read high | fluorescence (KMESF) at 10 µM | 190,000 compounds, 0.25% hits; in the data active = fluorescence above about 89;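 also: glutathione beads carrying GST-tagged Bcl family fusion proteins plus one bare bead set; values are compound well signal with DMSO vehicle wells as background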
# RGS16-Gao HTS: RGS16-Galphao interaction regulator (human) | bead-based flow cytometry RGS16-Galphao binding, fluorescence; actives lie on both sides | O15492+P09471 | binding response (% of control), % at 10 µM | 220,000 compounds, 0.38% hits | AID 1441;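 also: Galphao activated by GDP with aluminum fluoride before binding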
# Avidin bead fluor: compound fluoresces at 488/530 nm on avidin beads; fluorescence (KMESF) at 10 µM; compound fluorescence 488/530 nm, flow cytometry; active compounds read high; 220,000 compounds, 0.38% hits; in the data active = fluorescence above about 47
# RGS7-Gao: regulators of human RGS7-Galphao interaction; P09471; Multiplexed bead flow cytometry, RGS7-Galphao binding; actives lie on both sides; binding response (% of control), % at 10 µM; 220,000 compounds, 0.35% hits; AID 1439; in the data active = binding response below about 49% or above about 150%; inconclusive = no clear call, values can overlap the other calls; inactive = in between;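 also: fluorescent Galphao held in activated GDP-AlF4 state binding bead-coupled RGS7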
# RGS8-Gao reg: regulators of human RGS8-Galphao interaction; P09471; multiplexed bead flow cytometry, RGS8-Galphao binding; actives lie on both sides; response (percent of control binding), % at 10 µM; 220,000 compounds, 0.34% hits; in the data active = response below about 60% or above about 140%; inactive = in between;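 also: Galphao activated as the GDP aluminium fluoride complex binding bead-coupled RGS8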
# RGS4-Gao HTS: RGS4-Galphao interaction regulator (human). RGS4–Galpha-o binding response, % at 10 µM. multiplexed bead flow cytometry, RGS–Galpha-o binding. 1,600 compounds, 99% hits. shares compounds with RGS16-Gao HTS;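 also: fluorescently labeled Galpha-o bound to GDP with aluminium fluoride binding biotinylated RGS beads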
# Avidin counter: counter-screen: compounds disrupting biotin binding to avidin beads; shares compounds with RGS16-Gao HTS; inhibition, % at 10 µM; 1,700 tested, under 10 active; streptavidin beads, fluorescein-biotin binding, flow cytometry;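 active = inhibition above 50%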;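 also: median green fluorescence of gated singlet beads compared with DMSO control wells; 0% = DMSO wells and 100% = complete loss of bead fluorescence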
# RGS8-Gao confirm: RGS8-Galphao interaction regulation, single point confirmation; shares compounds with RGS16-Gao HTS; AID 1836; binding response (% of control), % at 10 µM; bead-based flow cytometry RGS8-Galphao binding, fluorescence; actives lie on both sides; 1,700 compounds, 3% hits; in the data active = binding response below about 72% or above about 130%; inactive = in between;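 also: Galphao activated as GDP AlF4 complex before binding bead RGS8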
# RGS7-Gao single: confirmation of regulators of human RGS7-Galphao interaction; response (percent of control binding), % at 10 µM; shares compounds with RGS16-Gao HTS; bead-based flow cytometry RGS7-Galphao binding; actives lie on both sides; 1,700 compounds, 7.8% hits; in the data active = response below about 75% or above about 130%; inactive = in between;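 also: fluorescent Galphao activated with GDP and aluminum fluoride binding bead-coupled RGS7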
# RGS16-Gao conf: RGS16-Galphao interaction regulation, single point confirmation; shares compounds with RGS16-Gao HTS; bead-based flow cytometry, RGS16-Galphao binding; actives lie on both sides; response (% of control binding), % at 10 µM; 1,700 compounds, 4% hits; in the data active = response below about 74% or above about 130%; inactive = in between;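 also: Galphao activated as the GDP aluminium fluoride complex binding bead-coupled RGS16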
# RGS4-Gao confirm: confirmation of regulators of human RGS4-Galphao interaction. shares compounds with RGS16-Gao HTS. RGS4-Galphao binding, multiplexed bead flow cytometry; actives lie on both sides. binding response (% of control), % at 10 µM. 1,700 compounds, 4% hits. AID 1840; in the data active = binding response below about 74% or above about 130%; inactive = in between
# RGS19-Gao single: confirmation of regulators of human RGS19-Galphao interaction | shares compounds with RGS16-Gao HTS | bead-based flow cytometry RGS19-Galphao binding; actives lie on both sides | response (percent of control binding), % at 10 µM | 1,700 compounds, 5% hits | AID 1841; in the data active = response below about 50% or above about 160%; inactive = in between;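 also: 100% = no compound control and 0% = blank background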
# Target sequence (P09471 whole entry, looked up): as above
# Target sequence (P49795 whole entry, looked up): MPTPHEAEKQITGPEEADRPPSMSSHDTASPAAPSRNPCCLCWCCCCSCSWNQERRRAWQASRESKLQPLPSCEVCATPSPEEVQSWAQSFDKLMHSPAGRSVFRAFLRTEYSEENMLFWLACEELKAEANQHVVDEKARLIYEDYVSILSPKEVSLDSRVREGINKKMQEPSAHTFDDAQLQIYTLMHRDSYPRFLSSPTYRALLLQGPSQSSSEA
# * = called active by the depositor; ? = inconclusive; · = no result shown; [ ] = another dose, or the depositor's remark. Unless noted, no rule for the calls is given here.
SMILES,RGS4-Gao reg,GSH fluor,RGS16-Gao HTS,Avidin bead fluor,RGS7-Gao,RGS8-Gao reg,Avidin counter,RGS8-Gao confirm,RGS7-Gao single,RGS16-Gao conf,RGS4-Gao confirm,RGS19-Gao single,others
Cc1ccccc1N=C(NOCc1ccc(Cl)cc1Cl)c1nonc1N,·,37,·,·,·,·,2,96,95,94,96,103,
Cc1onc(-c2ccccc2Cl)c1C(=O)NC(=S)NCC(=O)c1ccccc1,100,23,106,14,97,103,·,·,·,·,·,·,
Cc1noc(C)c1CSc1ncnc2ccccc12,96,8,97,9,98,101,·,·,·,·,·,·,
Cc1ccccc1NC(=S)NCc1cccn1C,97,11,178*[activator],6,100,124,-4,102,106,104,106,112,RGS4-Gao HTS=97*
O=C(O)C1C2C=CC(C2)C1C(=O)N1CCOCC1 (stereo unspecified),104,32,105,15,104,107,·,·,·,·,·,·,
CC(C)(C)n1nnnc1SCC(=O)Nc1nn(-c2ccccc2)nc1C(N)=O,99,7,109,20,98,102,·,·,·,·,·,·,
S=C1NCN(Cc2cccnc2)CN1c1cccc2ccccc12,26*,·,26,1,?,44*,-1,98,90,97,98,92,
Cc1cc(C)c(S(=O)(=O)Nc2ccc(O)cc2)c(C)c1,126,15,293,7,118,141*[activator],0,100,99,101,101,99,RGS4-Gao HTS=126*
CC(/C=N/n1c(-c2ccco2)n[nH]c1=S)=C\c1ccco1,73,11,-3.8*,2,76,62,-1,95,104,92,96,94,RGS4-Gao HTS=73*
O=C(O)/C=C/c1ccccc1Oc1ccccc1,162*[activator],30,184,88*,154*[activator],138,0,98,96,98,96,97,
Cc1ccc(OC(=O)C23CC4CC(CC(C4)C2)C3)c(C)n1,119,10,101,111*,152*[activator],98,2,105,109,104,107,90,RGS4-Gao HTS=119*
Cc1ccc(S(=O)(=O)N2CCN(C(=O)c3cccc(F)c3)CC2)cc1,125,27,107,172*,264*[activator],94,1,98,92,93,94,93,RGS4-Gao HTS=125*
CCOc1ccc(C(=O)/C=C/c2cc(OC)c(OC)c(OC)c2)cc1,102,20,101,9,?,100,·,·,·,·,·,·,
Cc1ccc(/C=N/N=C2/NC(=O)CS2)o1,100,11,102,11,97,102,·,·,·,·,·,·,
COCCn1nnnc1C(C(C)C)N1CCC(Cc2ccccc2)CC1 (stereo unspecified),155*[activator],24,151,4,102,87,-1,104,104,104,101,92,
Cc1ccc(NCC(=O)N/N=C/c2cc(O)ccc2[N+](=O)[O-])cc1,102,21,79,6,103,98,·,·,·,·,·,·,
COc1cccc(NC(=O)NC2CCN(Cc3nnnn3Cc3ccc4c(c3)OCO4)CC2)c1,109,·,111,8,?,108,·,·,·,·,·,·,
Cc1ccc2nc(NC(=O)c3ccc(OCC4CCCO4)cc3)sc2c1 (stereo unspecified),91,10,94,2,91,95,·,·,·,·,·,·,
COC(=O)c1ccc(NC(=O)C2CCN(C(=O)c3cc(OC)c(OC)c(OC)c3)CC2)cc1,276*[activator],35,·,·,137,·,-2,103,106,103,100,107,
CC(C)CCn1c(CN2CCN(Cc3ccccc3)CC2)nc2c1c(=O)[nH]c(=O)n2C,135,5,357,4,126,145*[activator],2,96,93,96,96,87,RGS4-Gao HTS=135*
O=C(Nc1cccc(F)c1)c1cc(S(=O)(=O)N2CCOCC2)cs1,97,8,93,5,101,99,·,·,·,·,·,·,
CCCc1nnc(NS(=O)(=O)c2ccc(OC)cc2)s1,101,28,81,8,103,95,·,·,·,·,·,·,
Cc1cc(C)c(C#N)c(SCCS(=O)(=O)c2ccc(Cl)cc2)n1,90,·,84,6,?,91,·,·,·,·,·,·,
Cc1cccc(N2CCN(C(=O)C3CCN(S(=O)(=O)N4CCOCC4)CC3)CC2)c1C,97,13,98,7,100,100,·,·,·,·,·,·,
CCOC(=O)/C(=C\c1ccc(OC(F)F)cc1)C1=Nn2c(nnc2-c2ccc(Cl)cc2)SC1,100,10,89,13,102,98,·,·,·,·,·,·,
SMILES,RGS4-Gao reg,GSH fluor,RGS16-Gao HTS,Avidin bead fluor,RGS7-Gao,RGS8-Gao reg,Avidin counter,RGS8-Gao confirm,RGS7-Gao single,RGS16-Gao conf,RGS4-Gao confirm,RGS19-Gao single,others
CC(CNCC1CCCO1)COc1ccccc1 (stereo unspecified),113,35,175,3,108,123,·,·,·,·,·,·,
CCN(CC)c1ccc(C(=S)NCc2ccccc2)cc1,105,23,101,8,133,96,·,·,·,·,·,·,
CNC(=O)/C(C#N)=C/c1cc(C)n(-c2ccc(N3CCOCC3)cc2)c1C,254*[activator],·,216*[activator],114*,?,104,-1,102,92,96,95,107,
O=C(/C=C/c1ccc(F)cc1)c1ccccc1Br,98,18,98,7,98,99,·,·,·,·,·,·,
O=C(CSc1nnc(-c2ccc(C(F)(F)F)cn2)o1)Nc1cccc(Cl)c1,94,·,98,14,?,94,·,·,·,·,·,·,
COc1ccc(NC(=O)COC(C)=O)cc1Cl,104,10,100,3,103,102,·,·,·,·,·,·,
CC(C)N1CCC(N2CCN(Cc3ccc(Oc4ncccn4)cc3)CC2CCO)CC1 (stereo unspecified),106,·,102,11,?,102,·,·,·,·,·,·,
COc1ccc(CCNC(=O)CNC(=O)Cn2ccc3ccccc3c2=O)cc1OC,97,·,97,5,?,99,·,·,·,·,·,·,
